Laboratory results published in PubChem BioAssay (NCATS).
Results filed as inconclusive are left out. The source made the active and inactive calls. Calls come from the whole dose curve; as a rule, active = well fitted curve in the direction sought with a large enough effect; inconclusive = small, poorly fitted or top-dose-only effect, or another doubt; inactive = no such curve, though single readings can be large; an effect the other way counts as inactive or inconclusive.

How the values were obtained:
Hek293T = test: Primary qHTS to identify gynecologic anti-cancer compounds using libraries of approved drugs and bioactive compounds (AID 1345084); settings: Gynecologic cancer cell panel viability, ATPlite luminescence, 48 h, control line for the selectivity index; series mostly up to 57.5 µM; note: nearly all actives have a fitted effect of over 55% in size
Procedure, shortened: (§1)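 48 h compound exposure at 37 C, 5% CO2; five-point qHTS. ATPlite luminescence readout of cell ATP.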

JEG-3 = test: as above; settings: Gynecologic cancer cell panel viability, ATPlite luminescence, 48 h; series mostly up to 57.5 µM
Procedure, shortened: as §1

OV90 = test: as above; settings: Gynecologic cancer cell panel viability, ATPlite luminescence, 48 h; series mostly up to 57.5 µM
Procedure, shortened: as §1

PA-1 = test: as above; settings: Gynecologic cancer cell panel viability, ATPlite luminescence, 48 h; series mostly up to 57.5 µM
Procedure, shortened: as §1

SKOV3 = test: as above; settings: Gynecologic cancer cell panel viability, ATPlite luminescence, 48 h; series mostly up to 57.5 µM
Procedure, shortened: as §1

Tov-21-G = test: as above; settings: Gynecologic cancer cell panel viability, ATPlite luminescence, 48 h; series mostly up to 57.5 µM
Procedure, shortened: as §1

Tov112D = test: as above; settings: Gynecologic cancer cell panel viability, ATPlite luminescence, 48 h; series mostly up to 57.5 µM
Procedure, shortened: as §1

[1] = Drug repurposing screens with cells derived from glioblastoma tumor samples (AID 1345199); settings: GBM patient neurospheres viability, ATP luminescence, 48 h; note: nearly all actives have a fitted effect of over 40% in size; note: potency is the fitted concentration of half-maximal effect
Procedure, shortened: (§2)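 Primary testing used CD133+ neurospheres from four GBM patients, seven concentrations, 48 h exposure and ATP-based viability; confirmation added three slower-growing patient lines.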

astro = test: as above; settings: viability, ATP luminescence, 48 h; series mostly up to 45.9 µM
Procedure, shortened: as §2

[2] = at 45.9 µM (top of the series), tumour line B
[3] = at 45.9 µM (top of the series), tumour line D
[4] = at 46.1 µM (top of the series), tumour line C
[5] = at 46 µM (top of the series), tumour line A
% is set by controls: 0 for no effect and ±100 for the full control effect.

CCCCC(CC)COC(=O)c1ccc(N(C)C)cc1 (stereo unspecified)
inactive: Potency (Hek293T) | Potency (JEG-3) | Potency (OV90) | Potency (PA-1) | Potency (SKOV3) | Potency (Tov-21-G) | Potency (Tov112D) | activity, negative = cell killing [1, 2] -7.11% | activity, negative = cell killing [1, 3] -11.8% | activity, negative = cell killing [1, 4] -2.69% | Potency (astro)

Cc1cc2c(OCC(CNC(C)(C)C)OC(=O)c3ccccc3)cccc2[nH]1 (stereo unspecified)
inactive: Potency (Hek293T) | Potency (JEG-3) | Potency (OV90) | Potency (PA-1) | Potency (SKOV3) | Potency (Tov-21-G) | Potency (Tov112D) | activity, negative = cell killing [1, 2] -19.3% | activity, negative = cell killing [1, 3] -5.62% | activity, negative = cell killing [1, 4] -10.8% | Potency (astro)

NS(=O)(=O)Cc1noc2ccccc12
inactive: Potency (Hek293T) | Potency (JEG-3) | Potency (OV90) | Potency (PA-1) | Potency (SKOV3) | Potency (Tov-21-G) | Potency (Tov112D) | activity, negative = cell killing [1, 2] -12.5% | activity, negative = cell killing [1, 3] -13.1% | activity, negative = cell killing [1, 4] 1.44% | Potency (astro)

Cc1cc(-c2ccccc2)nnc1NCCN1CCOCC1
inactive: Potency (Hek293T) | Potency (JEG-3) | Potency (OV90) | Potency (PA-1) | Potency (SKOV3) | Potency (Tov-21-G) | Potency (Tov112D) | activity, negative = cell killing [1, 2] -18.6% | activity, negative = cell killing [1, 3] -4.44% | activity, negative = cell killing [1, 4] -11.7% | Potency (astro)
active: Potency ([1]; tumour line A) 12.6 µM

CC(C)Cn1cnc2c1c(=O)n(C)c(=O)n2C
inactive: Potency (Hek293T) | Potency (JEG-3) | Potency (OV90) | Potency (PA-1) | Potency (SKOV3) | Potency (Tov-21-G) | Potency (Tov112D) | activity, negative = cell killing [1, 2] -4.91% | activity, negative = cell killing [1, 3] -3.1% | activity, negative = cell killing [1, 4] -1.11% | Potency (astro)

Nc1nc(-c2ccccc2)c(Br)c(=O)[nH]1
inactive: Potency (Hek293T) | Potency (JEG-3) | Potency (OV90) | Potency (PA-1) | Potency (SKOV3) | Potency (Tov-21-G) | Potency (Tov112D) | activity, negative = cell killing [1, 2] -8.97% | activity, negative = cell killing [1, 3] -11.4% | activity, negative = cell killing [1, 5] -28.3% | Potency (astro)

NC(=O)c1ccccc1O
inactive: Potency (Hek293T) | Potency (JEG-3) | Potency (OV90) | Potency (PA-1) | Potency (SKOV3) | Potency (Tov-21-G) | Potency (Tov112D) | activity, negative = cell killing [1, 2] -6.32% | activity, negative = cell killing [1, 3] 0.802% | activity, negative = cell killing [1, 5] -27.6% | activity, negative = cell killing [1, 4] 4.05% | Potency (astro)

O=C(O)c1ccc(S(=O)(=O)N(Cl)Cl)cc1
inactive: Potency (Hek293T) | Potency (JEG-3) | Potency (OV90) | Potency (PA-1) | Potency (SKOV3) | Potency (Tov-21-G) | Potency (Tov112D) | activity, negative = cell killing [1, 2] -12% | activity, negative = cell killing [1, 3] -8.56% | activity, negative = cell killing [1, 4] -26.9% | Potency (astro)

OC(C#CCN1CCCC1)(c1ccccc1)c1ccccc1
inactive: Potency (Hek293T) | Potency (JEG-3) | Potency (OV90) | Potency (PA-1) | Potency (SKOV3) | Potency (Tov-21-G) | Potency (Tov112D) | activity, negative = cell killing [1, 2] -17.2% | activity, negative = cell killing [1, 4] -29.1% | Potency (astro)
active: Potency ([1]; tumour line A) 11.2 µM

COc1ccc(C(=O)c2ccccc2)c(O)c1
inactive: Potency (Hek293T) | Potency (JEG-3) | Potency (OV90) | Potency (PA-1) | Potency (SKOV3) | Potency (Tov-21-G) | Potency (Tov112D) | activity, negative = cell killing [1, 2] 1.18% | activity, negative = cell killing [1, 3] -2.35% | activity, negative = cell killing [1, 4] -6.38% | Potency (astro)

N[C@H](C(=O)O)[C@@H](O)c1ccc(O)c(O)c1
inactive: Potency (Hek293T) | Potency (JEG-3) | Potency (OV90) | Potency (PA-1) | Potency (SKOV3) | Potency (Tov-21-G) | Potency (Tov112D) | activity, negative = cell killing [1, 2] -8.13% | activity, negative = cell killing [1, 3] -33.1% | activity, negative = cell killing [1, 4] -8.89% | Potency (astro)

CCCN(CCC)S(=O)(=O)c1ccc(C(=O)O)cc1
inactive: Potency (Hek293T) | Potency (JEG-3) | Potency (OV90) | Potency (PA-1) | Potency (SKOV3) | Potency (Tov-21-G) | Potency (Tov112D) | activity, negative = cell killing [1, 2] -5.41% | activity, negative = cell killing [1, 3] 6.49% | activity, negative = cell killing [1, 5] -4.85% | activity, negative = cell killing [1, 4] -7.91% | Potency (astro)

Cc1cccc(C)c1NC(=O)CN1CCCC1
inactive: Potency (Hek293T) | Potency (JEG-3) | Potency (OV90) | Potency (PA-1) | Potency (SKOV3) | Potency (Tov-21-G) | Potency (Tov112D) | activity, negative = cell killing [1, 2] -9.15% | activity, negative = cell killing [1, 3] 5.92% | activity, negative = cell killing [1, 4] -8.15% | Potency (astro)
